Rows were chosen to be rich in hits. Some 1% of all compounds tested hit in one or more screens of this group.
gsp ag = qHTS for Agonist of gsp, the Etiologic Mutation Responsible for Fibrous Dysplasia/McCune-Albright Syndrome: qHTS. Potency, µM (highest dose often 76.9 µM), without a hit: top-dose activation (cAMP increase), usual class: activators. 0.13% of 340,000 active. gsp mutant cells, cAMP HTRF, 30 min; active = well fitted activation curve with a large enough effect; inconclusive = small, poorly fitted or top-dose-only effect, or another doubt; inactive = no such curve, though single readings can be large or run the other way; cell line not stated here;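 note: phosphodiesterase inhibitor Ro 20-1724 added with compounds to block cAMP breakdown; potency is the fitted concentration of half-maximal effect; nearly all actives have a fitted effect of over 60% in size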
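Cells in DMEM/10% FBS with G418 were pretreated with compounds in DMSO plus […] (300 uM stock) for 30 min at 37C. cAMP was measured by HTRF (cAMP-d2 plus anti-cAMP antibody-K) after 30 min at room temperature.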
RXFP1 ag = qHTS Assay for Agonists of the Relaxin Receptor RXFP1; AID 2676, 2010; Potency, µM (titrated, usually from 57.5 µM), for inactives: top-dose activation, usual class: activators; 0.3% of 370,000 active; HEK293T-RXFP1 cAMP TR-FRET, 30 min; response scale: percent of porcine relaxin response, buffer zero; active = well fitted activation curve with a large enough effect; inconclusive = small, poorly fitted or top-dose-only effect; note: potency is the fitted concentration of half-maximal effect; % is set by controls: 0 for no effect and ±100 for the full control effect; nearly all actives have a fitted effect of over 60% in size
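cAMP rise read by TR-FRET after 30 min, 37C compound exposure (up to 58 uM) in RXFP1-transfected HEK293 cells with Ro 20174 present. EC50 from Hill-equation fits, with 29 nM porcine relaxin as 100% and buffer as basal.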
TSHR antag = Antagonists of the Thyroid Stimulating Hormone Receptor: HTS campaign | Thyrotropin receptor (Homo sapiens), P16473 | TSHR-expressing cells, TSH-stimulated cAMP HTRF, 2 h; stronger effect = lower value | 0.2% of 330,000 active | activity change, negative = inhibition, % at 11.5 µM;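 active = activity change below a set negative limit, meaning inhibition stronger than a set level, cut at about -70% in these data; inconclusive = activity change between two set negative limits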; note: % is set by controls: 0 for no effect and ±100 for the full control effect
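Competitive HTRF cAMP read-out (cryptate anti-cAMP antibody, cAMP-d2; 30 min, room temperature) in freshly harvested TSHR cells. Compounds added before TSH at EC80 (4nM final), followed by 2 hours' incubation at 37 deg C.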
RXFP1 antagonist = qHTS Assay for Antagonists of the Relaxin Receptor RXFP1; HEK293-RXFP1, relaxin-stimulated cAMP HTRF, 30 min; stronger effect = lower value; activity change, negative = inhibition, % at 57.5 µM; 0.59% of 350,000 active;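 active = activity change of -60% or lower, but not beyond a set lower limit; inconclusive = change between -60% and -40%, or beyond the set limit; inactive = change above -40%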; note: % is set by controls: 0 for no effect and ±100 for the full control effect
gsp antag = qHTS for Antagonists of gsp, the Etiologic Mutation Responsible for Fibrous Dysplasia/McCune-Albright Syndrome: qHTS; 0.4% of 340,000 active; Potency, µM (titrated, usually from 76.9 µM), for inactives: top-dose activity change, negative = inhibition, most hits filed as inhibitors; gsp-mutant cells, cAMP HTRF, 30 min; calls by dose curve; cell line not stated here;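 note: intracellular cAMP measured with PDE inhibitor Ro 20-1724 present during compound exposure; potency is the fitted concentration of half-maximal effect; % is set by controls: 0 for no effect and ±100 for the full control effect; nearly all actives have a fitted effect of over 65% in size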
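Cells in G418 medium, seeded 16-24 h, 37C; buffer exchange to DPBS + 1 mM CaCl2, 0.5 mM MgCl2, 0.05% BSA; cpds in DMSO + […] (300 uM stock), 30 min 37C; HTRF cAMP detection.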
The depositor's hits bear a star; ? = inconclusive; . = no result given; [ ] = another dose, or the depositor's remark.

SMILES | gsp ag | RXFP1 ag | TSHR antag | RXFP1 antagonist | gsp antag
Cc1ccc(-n2nc(CO)c(C(=O)NC(C)CCCc3ccccc3)n2)cc1C (stereo not given) | . | 0% | . | ? | .
CCOC(=O)N1CCC(Nc2ccc(Cl)cc2N)CC1 | . | . | . | -22 | .
Cc1csc2ncc(C(=O)NCc3ccccc3Cl)c(=O)n12 | ? | 6% | -12 | . | 3%
CCc1cccc(C)c1NC(=O)c1cc(S(=O)(=O)NCc2ccccc2Cl)ccc1F | . | 1% | . | -14 | .
CCCS(=O)(=O)c1nc(S(=O)(=O)c2ccc(C)cc2)c(N2CCN(C)CC2)s1 | 3.2µM* | ? | 5 | 5 | 5%
CC(=O)c1ccc(N2CCN(c3ccc(C(N)=O)cc3[N+](=O)[O-])CC2)cc1 | 4% | 0% | -14 | 6 | 32µM*
O=Cc1cc(N=Nc2ccccc2Cl)ccc1O | -17% | -2% | -39 | -65* | ?
CC(CNC(=O)c1ccc(Cn2c(=O)c3cccn3c3cccnc32)cc1)c1ccccc1 (stereo not given) | . | -1% | . | -1 | .
COc1cc(Br)cc(/C=N/NC(=O)Cc2ccccc2)c1O | -18%[15.4 µM] | . | . | -13 | 5%
CCOc1ccccc1CNC(=O)c1cccn1-c1nnc(N2CCCC2)s1 | . | 1% | . | -11 | .
Cc1cc(Cl)n2c(nc3cc(F)c(F)cc32)c1C#N | 20%[15.4 µM] | 16% | -73* | -35 | 13%
CCOCCn1ccc2c(OCC(=O)Nc3cc(OC)ccc3OC)cccc2c1=O | 9%[15.4 µM] | 2% | -27 | -2 | 16µM*
CCn1c(=O)c([N+](=O)[O-])c(Cl)c2ccccc21 | -3% | -1% | -79* | ? | ?
CCNC(=S)N1CCN(c2nc(-c3ccc(F)cc3)cs2)CC1 | -16% | 2% | -17 | -9 | 35µM*
O=C(NCC(c1cccnc1)N1CCc2ccccc21)c1cccc(F)c1 (stereo not given) | . | 2% | . | -15 | .
CCCOc1ccc(NC(=O)CC2C(=O)N(c3cccc(C)c3)C(=O)N2CCc2ccncc2)cc1 (stereo not given) | . | 2% | . | 3 | .
CCc1nc(Nc2ccncc2)c2oc3ccccc3c2n1 | -19% | 0% | -2 | -12 | 0%
CN1C(C(=O)c2ccccc2)=C(OC(=O)c2ccc(Br)cc2)c2ccccc2S1(=O)=O | . | 0% | . | -18 | .
O=C(Cc1ccc(S(=O)(=O)N2CCOCC2)s1)Nc1nc2c(s1)CCCC2 | -38% | 0% | 6 | -31 | 7.9µM*
CCN(CC)S(=O)(=O)c1ccc(OC)c(NC(=O)CSCc2c(C)noc2C)c1 | 18µM* | . | 35 | 14 | 4%
N=c1c2c(-c3ccccc3)c(-c3ccccc3)n(Cc3ccco3)c2ncn1Cc1ccco1 | 5% | 2% | -14 | -102* | 4%
COc1ccc(NC(=O)C(NC(=O)/C=C\c2ccc3c(c2)OCO3)c2ccccc2)cc1 (stereo not given) | . | -4% | . | 2 | .
Cc1ccc(F)cc1NC(=O)N1CCN(c2ccnc3cc(Cl)ccc23)CC1 | -1% | 0% | -5 | -11 | 35µM*
CCc1cccc(C)c1NC(=O)CSc1nnc(CCCOc2ccc(Cl)cc2Cl)n1C | -8% | 0% | 13 | -12 | 10µM*
CCCN1CCN(c2nnc(-n3cccc3C(=O)Nc3cc(Cl)ccc3C)s2)CC1 | . | -1% | . | -8 | .
CCCC(=O)Nc1nnc(SCc2cc(=O)c3ccc(C)cc3[nH]2)s1 | . | 0% | . | 0 | .
COc1ccc(-c2nc(C(=O)NCC3CCCO3)cc3c2[nH]c2ccccc23)cc1 (stereo not given) | . | 4% | -14 | . | 28µM*
CC(=O)N1CCN(S(=O)(=O)c2cccc(C(=O)Nc3ccc4c(c3)OCO4)c2)CC1 | 2%[15.4 µM] | 2% | -7 | -5 | 11µM*

Screening results from PubChem BioAssay.
